Records with an inconclusive call do not appear. The source made the active and inactive calls. The call rests on the fitted dose curve; in most records, active means well fitted activation curve with a large enough effect in the main read-out, with a control signal flat (not every such curve was filed as active); inconclusive means small, poorly fitted or top-dose-only effect, or effect the other way, or a change in a side signal; inactive means flat fitted curve, though single readings scatter.
biological target: 3',5'-cyclic-AMP phosphodiesterase 4B (Homo sapiens) (UniProt Q07343); experiment: qHTS Assay for Inhibitors of PDE-IV (AID 607); settings: HEK293 ACTOne CNG channel cells, membrane potential fluorescence; series mostly up to 22.9 µM
Source text: NIH Chemical Genomics Center [NCGC]
NIH Molecular Libraries Screening Centers Network [MLSCN]
The cyclic nucleotide phosphodiesterases (PDEs) are proteins that catalyze hydrolysis of 3', 5'-cyclic nucleotides, such as cyclic adenosine monophosphate (cAMP) and cyclic guanosine monophosphate (cGMP), to their corresponding 5'-nucleotide monophosphates. These enzymes play an important role in controlling cellular concentrations of cyclic nucleotides and have a central role in a variety of intracellular signaling events. cAMP PDEs are emerging as a promising class of drug targets in asthma and cardiovascular disease therapeutic areas.
There are no commercially available cell-based screening assays for PDE inhibitors: currently biochemical assays are done using pure substrates (cAMP or cGMP) and purified recombinant PDE enzymes. As with other biochemical screens on intracellular targets, false positives and false negatives may result from issues involving cell membrane permeability, cellular metabolism, and the like.
Here we report the development of a cell-based screening assay for cAMP phosphodiesterase (PDE) inhibitors. The assay is based on the BD ACTOne# technology (BD Biosciences) which utilizes a modified cyclic nucleotide-gated channel (CNG) to monitor intracellular cAMP changes in live cells. The CNG channel is localized on the plasma membrane, and opens when the intracellular cAMP level increases, resulting in ion flux and cell membrane depolarization. The influx of cations through the CNG channel can be quantified using membrane potential (MP) dyes. We modified the BD ACTOne technology to allow the detection of PDE inhibitors, and performed an inhibitor screen for PDE-IV, which is expressed endogenously in HEK293 cells. We optimized this assay in homogeneous 1536-well plate assay format for high throughput screening.
NCGC Assay Protocol Summary:
The medium contained 10% FBS (Invitrogen), 2 mM L-glutamine, and 250 ug/ml G418 (Cellgro) and 1 ug/ml puromycin (Clontech). ACTOneTM parental cells (BD Biosciences) were maintained in the same medium without puromycin.
The activity of the CNG channel was measured by BD ACTOneTM membrane potential dye kit (BD Biosciences). Forskolin, a positive control for cAMP activation and RO 20-1724, a PDE inhibitor, were both purchased from Sigma and solublized in DMSO.
Sequence,Parameter,Value,Description
1,Reagent,3 uL,1000 cells/well 1536 TC treated Black plate
3,Compound,0.5 uL,Kalypsys dispense RO 20-1724 100 uM final [A]
4,Reagent,3 uL,BD membrane potential dye
6,Compound,23 nL,Final concentration was 0.7nM to 22.9uM
8,Detector,EX 535 / EM 590 [B],Envision
Footnotes: [A] The stock 2 mM RO 20-1724 PDE inhibitor was made in 10 % DMSO. Parental cell line received 10 uM forskolin + 100 uM RO. [B] Envsion settings: Bottom Excitation 535/20 nm top emission 590/20, gain of 150 and 5 flashes per well.
Keywords: PDE, PDE-IV, cytotoxicity, flourescence, MLSMR, MLSCN, NIH Roadmap, qHTS, NCGC

Chain of 3',5'-cyclic-AMP phosphodiesterase 4B (Homo sapiens) (Q07343 whole entry, looked up): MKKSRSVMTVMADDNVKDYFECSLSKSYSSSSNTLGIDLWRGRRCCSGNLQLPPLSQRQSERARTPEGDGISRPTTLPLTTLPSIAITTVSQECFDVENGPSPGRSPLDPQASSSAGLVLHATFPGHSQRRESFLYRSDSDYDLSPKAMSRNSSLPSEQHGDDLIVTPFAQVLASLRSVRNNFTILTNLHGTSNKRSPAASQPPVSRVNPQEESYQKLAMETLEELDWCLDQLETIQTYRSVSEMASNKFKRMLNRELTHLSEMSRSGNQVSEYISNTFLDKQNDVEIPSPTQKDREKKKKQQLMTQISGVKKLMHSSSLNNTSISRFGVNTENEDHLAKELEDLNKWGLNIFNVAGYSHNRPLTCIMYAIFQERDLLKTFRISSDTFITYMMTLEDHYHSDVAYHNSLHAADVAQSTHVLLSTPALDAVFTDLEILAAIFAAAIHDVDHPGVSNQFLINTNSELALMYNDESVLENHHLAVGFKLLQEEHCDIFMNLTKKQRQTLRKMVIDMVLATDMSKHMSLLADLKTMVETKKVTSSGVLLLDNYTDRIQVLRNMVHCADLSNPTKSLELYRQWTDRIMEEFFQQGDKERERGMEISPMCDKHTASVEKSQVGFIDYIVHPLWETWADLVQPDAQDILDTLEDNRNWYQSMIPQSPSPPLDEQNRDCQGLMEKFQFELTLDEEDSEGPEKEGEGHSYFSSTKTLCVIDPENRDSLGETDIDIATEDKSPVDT

Row | Structure (SMILES) | outcome
1 | O=C(O)CCC(=O)c1ccc(-c2ccccc2)cc1 | inactive
2 | O=C1NCCN1c1ncc([N+](=O)[O-])s1 | inactive
3 | CC(=O)[C@H]1CC[C@H]2[C@@H]3C=CC4=CC(=O)CC[C@@]4(C)[C@H]3CC[C@]12C | inactive
4 | Cc1cc(C)c(NC(=O)C[C@H](CC(=O)O)c2cccc3ccccc23)c(C(=O)N2CCC3(CCCC3)CC2)c1 | inactive
5 | CCCOc1cc(N)ccc1C(=O)OCCN(CC)CC | inactive
6 | CC(=O)N=c1sc(S(N)(=O)=O)nn1C | inactive
7 | Nc1ccc(N=Nc2ccccc2)c(N)n1 | inactive
8 | CNC(=O)c1c(I)c(C(=O)NCC(=O)Nc2c(I)c(C(=O)O)c(I)c(C(=O)NCCO)c2I)c(I)c(N(C)C(C)=O)c1I | inactive
9 | N[C@H](CC(=O)O)C(=O)O | inactive
10 | COc1cc(S(C)=O)ccc1-c1nc2ncccc2[nH]1 (stereo unspecified) | inactive
11 | O=P(O)(O)OP(=O)(O)O | inactive
12 | CN1C(=O)OC(C)(C)C1=O | inactive
13 | Cc1ncc(C[n+]2csc(CCO)c2C)c(N)n1 | inactive
14 | CC1(C)S[C@@H]2[C@H](NC(=O)C3(N)CCCCC3)C(=O)N2[C@H]1C(=O)O | inactive
15 | O=C(O)Cc1cc(I)c(Oc2ccc(O)c(I)c2)c(I)c1 | inactive
16 | CCSc1ccc2c(c1)N(CCCN1CCN(C)CC1)c1ccccc1S2 | inactive

Source: PubChem BioAssay (NCATS)
